In PubChem BioAssay AID1159580 (chemical genetic matrix, 2015):
Where “and” joins values, the source holds several entries; their conditions need not be identical. Identical values can stand only once. The whole screen tested about 5,500 compounds, of which about 2,000 (36%) were called active. Inconclusive results (about 18%) are left out. No stated cut-off is given here; in the data, active means normalized growth mostly below about 0.91 (no sharp cut-off); inconclusive means no clear call, values can overlap the other calls; inactive means mostly above about 0.92. This is one part of the list.

Assay: chemical genetic growth profiling, strain panel (AID 1159580);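 further: tested at 20 µM; growth read once vehicle control cultures reached saturation at 30 °C; 1 = growth at the plate median or of vehicle wells; lower values mean less growth of the strain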
Details: S. cerevisiae deletion strains, growth OD

Measured: normalized growth

NCc1ccc(S(N)(=O)=O)cc1
inactive: locus YAL021C, strain ccr4, active compounds read low 1.01 | locus YAL026C, strain drs2, active compounds read low 0.992 | locus YAL030W, strain snc1, active compounds read low 1.01 | locus YBL061C, strain skt5, active compounds read low 1.01 | locus YBR009C, strain hhf1, active compounds read low 0.972 | locus YBR021W, strain FUR4, active compounds read low 1.01 | locus YBR023C, strain chs3, active compounds read low 1.02 | locus YBR171W, strain sec66, active compounds read low 1 | locus YBR229C, strain ROT2, active compounds read low 0.986 | locus YBR231C, strain swc5, active compounds read low 1.02 | locus YBR279W, strain paf1, active compounds read low 1 | locus YCL011C, strain gbp2, active compounds read low 1.01 | locus YCL016C, strain dcc1, active compounds read low 1.03 | locus YCL029C, strain bik1, active compounds read low 0.993 | locus YCL061C, strain MRC1, active compounds read low 1.02 | locus YCL069W, strain vba3, active compounds read low 0.994 | locus YCR088W, strain abp1, active compounds read low 1.01 | locus YDL005C, strain med2, active compounds read low 1.02 | locus YDL035C, strain GPR1, active compounds read low 1.01 | locus YDL040C, strain nat1, active compounds read low 1 | locus YDL074C, strain BRE1, active compounds read low 1.01 | locus YDL101C, strain DUN1, active compounds read low 0.987 | locus YDL134C, strain PPH21, active compounds read low 0.994 | locus YDL185W, strain tfp1, active compounds read low 0.977 | locus YDL192W, strain arf1, active compounds read low 0.979 | locus YDR001C, strain nth1, active compounds read low 0.998 | locus YDR069C, strain doa4, active compounds read low 1.01 | locus YDR101C, strain arx1, active compounds read low 1.02 | locus YDR137W, strain rgp1, active compounds read low 1.03 | locus YDR150W, strain NUM1, active compounds read low 1.01 | locus YDR159W, strain sac3, active compounds read low 0.983 | locus YDR162C, strain NBP2, active compounds read low 1.01 | locus YDR195W, strain ref2 0.989 | locus YDR297W, strain sur2, active compounds read low 1.01 | locus YDR318W, strain mcm21, active compounds read low 0.99 | locus YDR334W, strain swr1, active compounds read low 1 | locus YDR335W, strain msn5, active compounds read low 1.01 | locus YDR388W, active compounds read low 0.993 | locus YDR392W, strain spt3, active compounds read low 0.969 | locus YDR502C, strain sam2, active compounds read low 0.99 | locus YEL003W, strain gim4, active compounds read low 0.982 | locus YEL037C, strain rad23, active compounds read low 0.992 | locus YEL061C, strain CIN8 (second series), active compounds read low 1 | locus YEL061C, strain CIN8, active compounds read low 1.01 | locus YER015W, strain faa2, active compounds read low 0.99 | locus YER016W, strain bim1, active compounds read low 1.02 | locus YER110C, active compounds read low 0.983 | locus YER111C, strain swi4, active compounds read low 0.998 | locus YER155C, strain BEM2 (second series), active compounds read low 1.01 | locus YER155C, strain BEM2, active compounds read low 0.984 | locus YER167W, strain BCK2, active compounds read low 1.02 | locus YFR010W, strain ubp6, active compounds read low 0.995 | locus YGL078C, strain dbp3, active compounds read low 0.98 | locus YGL086W, strain mad1, active compounds read low 0.995 | locus YGL167C, strain pmr1, active compounds read low 0.997 | locus YGL173C, strain kem1, active compounds read low 1.02 | locus YGL227W, strain vid30, active compounds read low 1.01 | locus YGL240W, strain doc1, active compounds read low 1.04 | locus YGL248W, strain PDE1, active compounds read low 0.984 | locus YGL253W, strain hxk2, active compounds read low 1.01 | locus YGR135W, strain pre9, active compounds read low 0.961 | locus YGR252W, strain gcn5, active compounds read low 0.928 | locus YHR013C, strain ard1, active compounds read low 1.04 | locus YHR027C, strain rpn1, active compounds read low 1.02 | locus YHR030C, strain SLT2, active compounds read low 1.01 | locus YHR079C, strain IRE1 (second series), active compounds read low 0.991 | locus YHR079C, strain IRE1, active compounds read low 1.04 | locus YHR094C, strain hxt1, active compounds read low 0.996 | locus YHR129C, strain ARP1, active compounds read low 0.986 | locus YHR142W, strain chs7, active compounds read low 1.01 | locus YHR200W, strain rpn10, active compounds read low 0.984 | locus YIL066C, strain RNR3, active compounds read low 0.989 | locus YIL073C, strain SPO22, active compounds read low 1.01 | locus YIL125W, strain kgd1, active compounds read low 0.983 | locus YIR030C, strain dcg1, active compounds read low 0.991 | locus YJL092W, strain hpr5, active compounds read low 1.01 | locus YJL095W, strain BCK1 (second series), active compounds read low 1.01 | locus YJL095W, strain BCK1, active compounds read low 0.988 and 1.01 | locus YJL115W, strain asf1, active compounds read low 1 | locus YJL129C, strain trk1, active compounds read low 1.05 | locus YJL134W, strain LCB3, active compounds read low 1 | locus YJL154C, strain vps35, active compounds read low 1 | locus YJL164C, strain tpk1, active compounds read low 0.98 | locus YJL166W, strain qcr8, active compounds read low 1.04 | locus YJL168C, strain set2, active compounds read low 0.991 | locus YJL187C, strain SWE1 (second series), active compounds read low 0.981 | locus YJL187C, strain SWE1, active compounds read low 1.01 | locus YJR043C, strain POL32, active compounds read low 1.01 | locus YJR066W, strain TOR1, active compounds read low 0.957 | locus YJR075W, strain HOC1, active compounds read low 0.995
